This is part of a sample that, as a whole, favours compounds with a hit. Of some 79,000 tested, about 15% had one in any assay. Calls of active or inactive are those of the source. Cut-off read from the data, not from the text of the source: active = growth inhibition above about 70%; inactive = the rest.
Key:
[1] = NCI Yeast Anticancer Drug Screen. Data for the rad52 strain (AID 147);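 note: 0% = growth of vehicle-treated control cultures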; settings: S. cerevisiae rad52 mutant growth inhibition, hits give high values
Procedure, shortened: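 The repair-mutant yeast strain was incubated with compounds, then growth was read and inhibition derived relative to vehicle.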

[2] = NCI Yeast Anticancer Drug Screen. Data for the wt1 strain (AID 149);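 note: 0% = growth of vehicle-treated wt1 cultures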; settings: S. cerevisiae wt1 strain (SPY 50644) growth inhibition, hits give high values
Procedure, shortened: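 Readout: yeast growth inhibition, normalised to vehicle controls, in the wt1 strain exposed to test compounds.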

[3] = NCI Yeast Anticancer Drug Screen. Data for the rad50EPP+ strain (AID 151);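 note: 0% = growth of vehicle-treated control cultures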; settings: S. cerevisiae rad50 mutant strain, hits give high values
Procedure, shortened: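 Vehicle-normalised growth inhibition; rad50EPP+ yeast strain, altered in DNA damage repair, compound-treated.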

[4] = NCI Yeast Anticancer Drug Screen. Data for the mgt1 strain (AID 153); settings: S. cerevisiae mgt1 mutant growth inhibition, hits give high values
Procedure, shortened: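 Vehicle-normalized growth inhibition is determined in mgt1 yeast, a strain selected for a defined alteration in DNA repair or cell cycle control.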

[5] = NCI Yeast Anticancer Drug Screen. Data for the rad50 strain (AID 155);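 note: 0% = growth of vehicle-only cultures of the same strain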; settings: S. cerevisiae rad50 strain growth inhibition, hits give high values
Procedure, shortened: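 Compounds were tested on a yeast strain with an engineered DNA damage repair alteration; the reported value is growth inhibition normalised to vehicle treatment.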

[6] = NCI Yeast Anticancer Drug Screen. Data for the mec2-1 strain (AID 157); settings: S. cerevisiae mec2-1 strain, hits give high values
Procedure, shortened: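 Mutant yeast (mec2-1) grown with compound; growth inhibition relative to vehicle control reported.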

[7] = NCI Yeast Anticancer Drug Screen. Data for the rad14 strain (AID 159);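 note: 0% = growth of vehicle-treated control cultures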; settings: S. cerevisiae rad14 strain growth inhibition, hits give high values
Procedure, shortened: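 Compound-treated yeast with a defined DNA-repair lesion; growth inhibition normalised to vehicle-treated cultures.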

[8] = NCI Yeast Anticancer Drug Screen. Data for the sgs1 mgt1 strain (AID 161);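 note: 0% = growth of cultures given vehicle only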; settings: S. cerevisiae sgs1 mgt1 strain, hits give high values
Procedure, shortened: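 Compounds are added to genetically altered yeast, and growth is compared with cultures given vehicle alone to give percent inhibition.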

[9] = NCI Yeast Anticancer Drug Screen. Data for the CLN2oe strain (AID 163);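 note: 0% = growth of vehicle-only control cultures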; settings: S. cerevisiae CLN2oe strain, hits give high values
Procedure, shortened: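 Compounds are applied to yeast harbouring a defined cell-cycle control change; reduced growth compared with vehicle-treated controls gives the value.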

[10] = NCI Yeast Anticancer Drug Screen. Data for the cln2 rad14 strain (AID 165);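 note: 0% = growth equal to vehicle treated cultures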; settings: S. cerevisiae cln2 rad14 strain, hits give high values
Procedure, shortened: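 Readout is yeast growth inhibition versus vehicle-treated controls, using a strain with cln2 and rad14 alterations exposed to compound.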

[11] = NCI Yeast Anticancer Drug Screen. Data for the bub3 strain (AID 167); settings: S. cerevisiae bub3 mutant strain, hits give high values
Procedure, shortened: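 Growth of a checkpoint-deficient yeast mutant is measured after compound exposure. Values represent inhibition relative to vehicle.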

[12] = NCI Yeast Anticancer Drug Screen. Data for the wt2 strain (AID 169);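 note: 0% = growth of vehicle-treated yeast cultures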; settings: S. cerevisiae wt2 strain growth inhibition, hits give high values
Procedure, shortened: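 Against vehicle-treated controls, the growth of yeast exposed to each compound was compared, and the inhibition was recorded.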

[13] = NCI Yeast Anticancer Drug Screen. Data for the mlh1 strain (AID 171);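 note: 0% = growth of vehicle-treated control cultures of the same strain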; settings: S. cerevisiae mlh1 strain growth inhibition, hits give high values
Procedure, shortened: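 Measured: yeast growth. Reference: vehicle-treated controls. Organism: strain with a defined alteration affecting DNA damage repair or cell cycle control, treated with compound.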

[14] = NCI Yeast Anticancer Drug Screen. Data for the sgs1 strain (AID 173);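 note: 0% = growth of vehicle-only control cultures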; settings: S. cerevisiae sgs1 mutant, hits give high values
Procedure, shortened: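 Each compound was added to cultures of the altered yeast strain. Growth was recorded, and inhibition was derived by comparison with vehicle controls.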

[15] = NCI Yeast Anticancer Drug Screen. Data for the mlh1 rad18 strain (AID 175); settings: S. cerevisiae mlh1 rad18 strain growth inhibition, hits give high values
Procedure, shortened: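 Genetically defined yeast (DNA repair-deficient) exposed to compounds; growth inhibition determined relative to vehicle.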

[16] = NCI Yeast Anticancer Drug Screen. Data for the rad18 strain (AID 177); settings: S. cerevisiae rad18 mutant growth inhibition, hits give high values
Procedure, shortened: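 Vehicle-treated cultures served as the baseline for scoring compound-induced growth inhibition in DNA-repair-mutant yeast.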

[17] = at 5.0 µM (retest, dose inferred, filed as 0.5)
[18] = at 50.0 µM (retest, dose inferred, filed as 5.0)

Measured: growth inhibition

Oc1[nH]c2ccccc2c1N=NC(=S)N1CCCCC1
inactive: [1]; at 1.2 µM 6% | [1]; at 3.7 µM 11% | [1]; at 11.0 µM 19% | [2]; at 1.2 µM -1% | [2]; at 3.7 µM 0% | [2]; at 11.0 µM 4% | [3]; at 1.2 µM 6% | [3]; at 3.7 µM 16% | [3]; at 11.0 µM 28% | [3]; at 33.0 µM 39% | [3]; at 100.0 µM 58% | [4]; at 1.2 µM 0% | [4]; at 3.7 µM 1% | [4]; at 11.0 µM 23% | [5]; at 1.2 µM 5% | [5]; at 3.7 µM 11% | [5]; [17] 11% | [5]; at 11.0 µM 13% | [6]; at 1.2 µM 4% | [6]; at 3.7 µM 6% | [6]; [17] 41% | [6]; at 11.0 µM 23% | [7]; at 1.2 µM 4% | [7]; at 3.7 µM -3% | [7]; at 11.0 µM 9% | [8]; [17] -8% | [9]; at 1.2 µM 2% | [9]; at 3.7 µM -4% | [9]; at 11.0 µM 20% | [10]; [17] 0% | [11]; at 1.2 µM -1% | [11]; at 3.7 µM 5% | [11]; [17] -18% | [11]; at 11.0 µM 15% | [12]; at 1.2 µM 5% | [12]; at 3.7 µM 6% | [12]; at 11.0 µM 13% | [13]; at 1.2 µM 4% | [13]; at 3.7 µM 4% | [13]; at 11.0 µM 16% | [14]; at 1.2 µM 14% | [14]; at 3.7 µM 16% | [14]; at 11.0 µM 28% | [15]; [17] 22% | [16]; at 1.2 µM 5% | [16]; at 3.7 µM 9% | [16]; at 11.0 µM 24%
active: [1]; at 33.0 µM 97% | [1]; at 100.0 µM 98% | [2]; at 33.0 µM 90% | [2]; at 100.0 µM 98% | [4]; at 33.0 µM 97% | [4]; at 100.0 µM 99% | [5]; at 33.0 µM 97% | [5]; [18] 99% | [5]; at 50.0 µM 75.5% | [5]; at 100.0 µM 98% | [6]; at 33.0 µM 97% | [6]; [18] 98% | [6]; at 50.0 µM 80.4% | [6]; at 100.0 µM 99% | [7]; at 33.0 µM 97% | [7]; at 100.0 µM 99% | [8]; [18] 99% | [8]; at 50.0 µM 87% | [9]; at 33.0 µM 98% | [9]; at 100.0 µM 99% | [10]; [18] 99% | [10]; at 50.0 µM 84.8% | [11]; at 33.0 µM 91% | [11]; [18] 99% | [11]; at 50.0 µM 90.3% | [11]; at 100.0 µM 96% | [12]; at 33.0 µM 94% | [12]; at 100.0 µM 99% | [13]; at 33.0 µM 96% | [13]; at 100.0 µM 98% | [14]; at 33.0 µM 99% | [14]; at 100.0 µM 99% | [15]; [18] 99% | [15]; at 50.0 µM 86.5% | [16]; at 33.0 µM 89% | [16]; at 100.0 µM 97%

Clc1ccc2c(c1)N(CCCN1CCCC13CCCCC3)c1ccccc1S2
active: [10]; at 50.0 µM 84% | [15]; [18] 95%
inactive: [1]; at 1.2 µM 1% | [1]; at 3.7 µM 3% | [1]; at 11.0 µM 2% | [1]; at 33.0 µM 1% | [1]; at 100.0 µM -7% | [2]; at 1.2 µM 1% | [2]; at 3.7 µM -3% | [2]; at 11.0 µM -5% | [2]; at 33.0 µM -5% | [2]; at 100.0 µM -7% | [3]; at 1.2 µM 0% | [3]; at 3.7 µM 3% | [3]; at 11.0 µM -2% | [3]; at 33.0 µM -3% | [3]; at 100.0 µM -7% | [4]; at 1.2 µM 2% | [4]; at 3.7 µM -1% | [4]; at 11.0 µM 3% | [4]; at 33.0 µM -2% | [4]; at 100.0 µM -2% | [5]; at 1.2 µM 4% | [5]; at 3.7 µM 10% | [5]; [17] 3% | [5]; at 11.0 µM 4% | [5]; at 33.0 µM 4% | [5]; [18] 61% | [5]; at 50.0 µM -2.15% | [5]; at 100.0 µM 2% | [6]; at 1.2 µM -3% | [6]; at 3.7 µM 3% | [6]; [17] -3% | [6]; at 11.0 µM 2% | [6]; at 33.0 µM 0% | [6]; [18] 20% | [6]; at 50.0 µM 39.8% | [6]; at 100.0 µM -8% | [7]; at 1.2 µM -2% | [7]; at 3.7 µM -7% | [7]; at 11.0 µM -2% | [7]; at 33.0 µM 0% | [7]; at 100.0 µM 4% | [8]; [17] -11% | [8]; [18] 43% | [8]; at 50.0 µM -25.4% | [9]; at 1.2 µM 2% | [9]; at 3.7 µM 4% | [9]; at 11.0 µM 4% | [9]; at 33.0 µM 3% | [9]; at 100.0 µM 2% | [10]; [17] -21% | [10]; [18] -5% | [11]; at 1.2 µM 4% | [11]; at 3.7 µM -13% | [11]; [17] -5% | [11]; at 11.0 µM 1% | [11]; at 33.0 µM 2% | [11]; [18] 15% | [11]; at 50.0 µM -0.55% | [11]; at 100.0 µM 7% | [12]; at 1.2 µM 1% | [12]; at 3.7 µM 2% | [12]; at 11.0 µM 0% | [12]; at 33.0 µM -2% | [12]; at 100.0 µM -2% | [13]; at 1.2 µM 0% | [13]; at 3.7 µM 2% | [13]; at 11.0 µM -4% | [13]; at 33.0 µM -15% | [13]; at 100.0 µM 8% | [14]; at 1.2 µM -2% | [14]; at 3.7 µM -3% | [14]; at 11.0 µM -6% | [14]; at 33.0 µM -7% | [14]; at 100.0 µM -6% | [15]; [17] -6% | [15]; at 50.0 µM 10.1% | [16]; at 1.2 µM -1% | [16]; at 3.7 µM -1% | [16]; at 11.0 µM -9% | [16]; at 33.0 µM -22% | [16]; at 100.0 µM -33%
